Assay results taken from the supplement of paper PMC6555819.

Test system: VDR:RXRa (NR concentration 270 nM, RXRa partner concentration 90 nM)
Experiment: PBM binding z-score (relative to random genomic background probes); higher = stronger binding; sequences stand for … in GC…GCGATTGACAGCGTAGAATGAAGG
Description: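 Protein-binding microarray (Agilent 4x180K custom design, double-stranded 60-nt probes: 5' GC cap, 34-nt variable region, 24-nt constant primer region; full probe sequence given). Purified or IVT nuclear receptor:RXRα heterodimers (3:1 NR:RXRα, mostly 270:90 nM) or homodimers were incubated for 1 h in PBS with 2% milk and no ligand, then detected with Alexa488 antibodies. Fluorescence from o1-orientation probes (~5 replicates averaged) was converted to z-scores against 500 random hg19 background probes. Variable regions are seed direct-repeat (DR0–DR5) sites, all their single-nucleotide variants and half-site ablations.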

Point of comparison: CCTTACGGGTCACTCCAGGTTATAGCCTCGGAGT, PBM binding z-score 4.09. Against it:
- ATCTGTAGGTAACCAAGTTCAGTGAATGCCGAAC — higher, 4.63
- CGTCCAAGGTGAGCAGGTCAGTGAAAGCGACGTG — lower, 0.0617
- CCTAGTTGGTCGGGAGGTCACACACCGGATATGA — lower, 3.78
- TCGAGTAGGTTAGTGGCATTCAGAATGGCGTCGA — lower, -0.261
- ACAGACAGATGATGAAGGTAACTCAGGCTATCAT — lower, 0.0494
- CGAACTAGGTCAGAACAGGACAATGAAGGATGAT — lower, 1.11
- GCGGCTGGGGCAAAGCAGGTTACCATAAGGTTGG — lower, 0.192
- ATCTCTAGGTAACAAGTTGAGTGAAAGAGAGGAC — lower, 0.415
- CCATACGGGTCACGAGGTTATAGCACGACGAGCG — higher, 5.02
- CGAACTTGGTCAAGGACAGTGAATCTCCGCACGC — lower, -0.245
- CTACCAAGGTGGACAAGGTCGTTGATTACTATTC — lower, 3
- GCACATAGGTAATACAAGGTGAAAGTCCGATTGT — lower, 0.394
- GCTGTTAGGTCAACTGATGGTCAGCTAAAGCTCG — lower, 2.01
- CCGAGTAGGTTATGGGGCATGCAGGCAACGGTGA — lower, -0.196
- TATACAGCGTCAAAGGCCAGAGTACGAATGTCGA — lower, -0.305
- TCGAGTAGGTTAGACGGGGCATTCAGCCAACATA — lower, 1.29
- TATACAGGGTCAACGGCCAGAGTACGAATGTCGA — higher, 4.6
- AGTCAAAGTTCAGGTCGAGGTAACGTAAAGCACG — lower, 3.41
- TCTGCTAGGTTAACGATGGTCAGCTAATCTGCTA — lower, -0.0905
- TCAGACAGGTGAAGGTAACTCCGGTACGCAGTCG — lower, 0.726
- ACTATTAGTTGTGACGAGGGCAACCGATAGGTTG — lower, 0.506
- AATATTAGTTGAGACGAGGGCAACCGATAGGTTG — lower, 1.01
- ACTCGGAGCACAAAGGTCAGAGCTACGCCAGTGA — lower, 3.58
- AGAACGAGGGCAATGAGTTAATAGCACGGGTGGC — lower, 4.04
- GCAGACAGGTGAAACGAAGGTAACTCAGGGTGGC — lower, -0.301
- ATCGAAAGGTCGAGGTCAGTATAGAGAAAGGGAA — higher, 4.49
- CCTAGCAGGCCAGGATCACTCAAGCATTTCGCTT — lower, -0.583
- TCTTGTAGAGCAAGCAGGTTAAGAAAGCCTGAGT — lower, -0.323
- TCTTGTAGATCAAGAGAGGTTAAGAAAGTGCGCT — lower, 1.77
- ATCTCTAGGTAAATATAGTTCAGTGAATGCAAAT — lower, 1.44
- CCTAGTTGGTCTAGGTCACACACGCTATAGGTAC — lower, 1.42
- CGAACTAGGTCATCCAGGACAGTGTATACATTGA — higher, 4.57
- ATATGTAGGTTAGCTGGGTTCATTCAGACTAGGC — higher, 6.4
- CCGACAGGGGCAAAGGTTACCATACTCAGTACGA — lower, 2.6
- ACAATGAGGTTAAGATCAGGGAAACAGAATACAT — lower, 1.3
- ATCTCTAGGTAAGACTCAGATCAGTGAAGAACGC — lower, 0.238
- GCGACTGGGGCATCAGCATGTTACCATAACTTAA — lower, -0.304
- GCTTGTAGATCAAGGTTAAAAAAGACTAAGCTAA — lower, 0.328
- CCTAGCAGGCCAAGCTGGGTCACTCAAGGCTTGA — lower, 0.17
